PP1 inh: counter-screen for PP5 inhibitors: inhibitors of human PP1-alpha; P62136; purified PP1alpha, OMFP fluorescence; inhibition, % at 6.7 µM; 320,000 compounds, 0.9% hits;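 active means inhibition above the mean inhibition of all tested compounds plus 3 SD, computed separately for each screening campaign, cut at about 15% in these data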
Target sequence (P62136 whole entry, looked up): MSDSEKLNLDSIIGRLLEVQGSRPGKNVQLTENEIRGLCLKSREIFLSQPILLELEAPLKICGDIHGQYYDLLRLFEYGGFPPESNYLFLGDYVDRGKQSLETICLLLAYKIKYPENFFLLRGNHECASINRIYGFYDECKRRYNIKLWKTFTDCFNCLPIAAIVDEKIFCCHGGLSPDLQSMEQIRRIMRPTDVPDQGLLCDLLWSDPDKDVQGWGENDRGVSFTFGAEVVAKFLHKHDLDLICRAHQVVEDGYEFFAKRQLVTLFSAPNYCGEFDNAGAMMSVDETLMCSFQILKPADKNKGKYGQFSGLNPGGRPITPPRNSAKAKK
PP5 inh: inhibitors of human protein phosphatase 5 (PP5); P53041; purified PP5c, OMFP substrate fluorescence; inhibition, % at 6.7 µM; 320,000 compounds, 0.18% hits;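 active means inhibition above the campaign's mean inhibition across all tested compounds plus 3 SD, cut at about 9.5% in these data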;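 further: 0% = DMSO only and 100% = 100 µM cantharidin control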
DYRK1A inh: blocks rat Dyrk1A kinase activity; Q63470; ADP-Glo luminescence, NFATc1 peptide; inhibition, % at 12.5 µM; 310,000 compounds, 0.43% hits; in the data active means inhibition above about 50%;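 further: plate controls were vehicle with enzyme for no effect and no enzyme for full effect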
HIF act: HIF pathway transcriptional activation | U2OS HRE-luciferase reporter, luminescence; normalized: DMSO 0%, desferrioxamine 100% | activation, % at 7.5 µM (by protocol) | 300,000 compounds, 0.32% hits;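 active means mean activation of at least 10% of the iron chelator positive control signal, with at least half of replicates also reaching 10%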
STK33 inh: inhibitors of human STK33 kinase. purified STK33, MBP phosphorylation, ADP-Glo luminescence. 320,000 compounds, 0.073% hits. inhibition, % at 10 µM. Q9BYT3. AID 2661;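 active means inhibition at or above 25%, using the most active replicate where run in duplicate; inactive means inhibition below 25%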
PP5 inh confirm: confirmation of human PP5 phosphatase inhibitors; shares compounds with PP5 inh; Purified PP5, fluorogenic phosphatase substrate, fluorescence; inhibition, % at 6.7 µM; 460 compounds, 22% hits; in the data active means inhibition above about 9.5%
PP1 inh counter: PP1 phosphatase inhibition, counter-screen for PP5 inhibitors; shares compounds with PP5 inh; PP1 enzyme, fluorescent phosphatase substrate; inhibition, % at 6.7 µM; 460 compounds, 4% hits; AID 2355; in the data active means inhibition above about 16%
PP1 confirm: human PP1 phosphatase inhibition, confirmation. inhibition, % at 6.7 µM. purified PP1alpha, OMFP substrate fluorescence. 1,900 compounds, 52% hits. shares compounds with PP1 inh;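 active means mean PP1 inhibition above a set limit taken from the earlier primary screen, cut at about 15% in these data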
PP5 counter: inhibits human PP5 phosphatase in PP1 counter-screen. shares compounds with PP1 inh. purified PP5c, OMFP fluorescence. inhibition, % at 6.7 µM. 1,900 compounds, 4% hits. AID 2360;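 active means mean PP5 inhibition over triplicate wells above about 9.5% taken from the earlier PP1 screen, limit read from the data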
Starred values were filed as active, the others as inactive; · = not tested or not shown. Sampled rows, rich in hits. Any-hit rate of the full collection: about 1.5%.

SMILES | PP1 inh | PP5 inh | DYRK1A inh | HIF act | STK33 inh | PP1 confirm | PP5 counter | others
CCCCn1c(NC(=O)c2ccco2)c(C(=O)OCC)c2nc3ccccc3nc21 | 5 | 9.6* | 32 | 2 | 2 | · | · | PP5 inh confirm=37*;PP1 inh counter=8
Oc1ccccc1-[n+]1c(-c2ccccc2)cc(-c2ccccc2)c(O)c1-c1ccccc1 | 6 | 4 | -2 | 1 | 1 | · | ·
CC12CCC(=O)C=C1CC(N1CC1)C1C2CCC2(C)C(O)CCC12 (centres undefined) | · | · | -5 | · | · | · | ·
O=C(O)C1C2CCC(O2)C1C(=O)Nc1cccc(Br)c1 (centres undefined) | 69* | 69* | -2 | 0 | 0 | 9 | 19*
C=CCN1C(=O)NC(=O)/C(=C\c2ccc(-c3ccccc3[N+](=O)[O-])o2)C1=O | 0 | 1 | -1 | 0 | 0 | · | ·
O=C(N/N=C/c1c(O)n(Cc2ccc(F)cc2)c(=O)[nH]c1=O)c1ccccc1O | 21* | 4 | · | 0 | 0 | 10 | -2
COCCCNP1(=O)OCC(C)([N+](=O)[O-])CO1 (centres undefined) | · | · | 3 | · | · | · | ·
O=C(N/N=C/c1c(O)n(Cc2ccccc2)c(=O)[nH]c1=O)c1ccccc1O | 8 | 3 | -1 | 0 | -1 | · | ·
COc1cccc(C(=O)C2CCCN(Cc3ccc(F)cc3)C2)c1 (centres undefined) | -2 | -2 | -4 | -1 | -1 | · | ·
O=c1[nH]c(O)c(/C=C2\C=Nc3ccc(OCc4ccccc4)cc32)c(=O)[nH]1 | 19* | 0 | 6 | -1 | -1 | 24* | -4
OCC1CO1 (centres undefined) | -7 | 3 | · | · | 1 | · | ·
COC(=O)C1=C(c2cccc(OCc3ccccc3)c2)C[C@@H]2CC[C@H]1N2C(=O)NCc1ccc(C(C)(C)C)cc1 | 20* | 6 | 3 | · | 0 | 2 | -1
COc1cccc(C(=O)C2CCCN(Cc3ccc4nsnc4c3)C2)c1 (centres undefined) | -5 | 2 | -1 | 243* | -1 | · | ·
Cc1nccc2c1[nH]c1ccc(Br)cc12 | 21* | 0 | 50 | 1 | -1 | -1 | -1
O=c1[nH]c(O)c(C=NCCc2ccccc2)c(=O)[nH]1 | -2 | 0 | 1 | 0 | 0 | · | ·
CCOP(=O)(CCP(=O)(OCC)OCC)OCC.C[CH2][Sn]([Cl])([Cl])[CH2]C | · | · | -1 | · | · | · | ·
CCCCn1c(NS(=O)(=O)c2ccc(C)cc2)c(C(=O)OCC)c2nc3ccccc3nc21 | -10 | 9 | -8 | 0 | 0 | · | ·
CC(C)=CCSc1nnc([C@@H](N)Cc2c[nH]c3ccccc23)o1 | 3 | 0 | 1 | 18* | 0 | · | ·
CN1C[C@H](CO)C=C2c3cccc4[nH]cc(c34)C[C@H]21 | 32* | 4 | 19 | -1 | 1 | -3 | 1
COC(=O)C1=C(c2ccc(-c3ccccc3)c(F)c2)C[C@@H]2CC[C@H]1N2C(=O)NCc1cccc2ccccc12 | 23* | 3 | 3 | · | -1 | 4 | 2
Cc1cc(O)c2c(c1)C(=O)C13C(=C2O)C(=O)[C@H]2[C@@H](O)[C@@H]1[C@H]1[C@H](O)[C@@H]3C(=O)C3=C(O)c4c(O)cc(C)cc4C(=O)C312 (some centres undefined) | 40* | 3 | 7 | · | -2 | 34* | -2
NCCc1cc(O)c(O)cc1O | · | · | 8 | · | · | · | ·
O=C(O)C1C2c3ccccc3C(c3ccccc32)C1C(=O)Nc1ccccc1 (centres undefined) | -2 | 0 | -1 | 1 | -2 | · | ·
O=C1NC(=O)N(Cc2ccco2)C(=O)/C1=C/c1ccc(-c2cccc([N+](=O)[O-])c2)o1 | 33* | 1 | 0 | 0 | 0 | 16* | -7
COc1ccc(Cn2c(N)c(C(=O)NCc3ccco3)c3nc4ccccc4nc32)cc1 | 6 | 11* | 6 | 0 | 0 | · | · | PP5 inh confirm=11*;PP1 inh counter=4
Clc1ccc(COC(Cn2ccnc2)c2ccc(Cl)cc2Cl)c(Cl)c1 (centres undefined) | 23* | 2 | -4 | 0 | -2 | 27* | 2
